Assay results: PubChem BioAssay (NCI)
This is part of a sample that, as a whole, favours compounds with a hit. Of some 83,000 tested, about 20% had one in any assay.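 Single-concentration screen, 48 h exposure, 96-well plates. Endpoint: percent growth. Below 10 = active.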 Unmarked numbers belong to inactive results. Active and inactive are the calls of the source.

Tests used:
Assay in all cases: NCI-60 one-dose screen, 48 h (100 = growth as untreated, 0 = no growth, -100 = all killed)
Conditions in all cases: 10 µM unless noted
[1] = system: SK-MEL-2 melanoma
[2] = system: EKVX NSCLC
[3] = system: SN12C renal
[4] = system: UO-31 renal
[5] = system: ACHN renal
[6] = system: CAKI-1 renal
[7] = system: A498 renal
[8] = system: CCRF-CEM leukemia
[9] = system: MOLT-4 leukemia
[10] = system: TK-10 renal

## CC(=O)N1N=C(c2ccc(Nc3ccnc4cc(Cl)ccc34)cc2)CC1c1ccc(Cl)cc1 (stereo unspecified)
[1]
  growth: 54.1%
[2]
  growth: 36.4%
[3]
  growth: 61.9%
[4]
  growth: 24.1%
[5]
  growth: 34.1%
[6]
  growth: 44.7%
[7]
  growth: 43.9%
[8]
  growth: 31%
[9]
  growth: 34.2%

## CCSc1nc(Nc2ccc(S(=O)(=O)Nc3ccon3)cc2)c(C#N)c(-c2cccc(Br)c2)n1
[1]
  growth: 119%
[2]
  growth: 87.7%
[3]
  growth: 99.2%
[4]
  growth: 102%
[5]
  growth: 91.3%
[6]
  growth: 87.8%
[7]
  growth: 93.7%
[8]
  growth: 77.7%
[9]
  growth: 72.6%

## COc1ccc(-c2cc(-c3nnc(SCC(=O)Nc4ccc(C(C)=O)cc4)n3-c3ccccc3)c3ccccc3n2)cc1OC
[1]
  growth: 97.9%
[2]
  growth: 97.7%
[3]
  growth: 110%
[4]
  growth: 85.3%
[5]
  growth: 108%
[7]
  growth: 114%
[8]
  growth: 104%
[9]
  growth: 107%

## COc1cnc2c(c1)C(=O)c1c-2n(CCCNC2=NCCS2)c(=O)c2cc(F)ccc12
[1]
  growth: 90.7%
[2]
  growth: 67.5%
[3]
  growth: 36.7%
[4]
  growth: 15.9%
[5]
  growth: 6.18% (active)
[7]
  growth: -52.4% (active)
[8]
  growth: 0.88% (active)
[9]
  growth: 0.0786% (active)

## COc1ccc(C2=NN(C(C)=O)C(c3c(C)nn(-c4ccccc4)c3N3CCOCC3)C2)cc1 (stereo unspecified)
[1]
  growth: 106%
[2]
  growth: 88.2%
[3]
  growth: 91.9%
[4]
  growth: 77.2%
[5]
  growth: 95%
[7]
  growth: 91.3%
[8]
  growth: 95.4%
[9]
  growth: 88%

## COc1cc(/C=C/C(=O)CC(=O)/C=C/c2ccc(OC(=O)CCNC34CC5CC(CC(C5)C3)C4)c(OC)c2)ccc1OC(=O)CCNC12CC3CC(CC(C3)C1)C2
[1]
  growth: 11.7%
[2]
  growth: 21.6%
[3]
  growth: 23.8%
[10]
  growth: 70%
[5]
  growth: 79.2%
[6]
  growth: 49.1%
[7]
  growth: 83.4%
[8]
  growth: -23.5% (active)
[9]
  growth: -25.1% (active)
